{"source": "the supplement of paper PMC8253809"}
{"tested_on": "HNSC", "assay": "growth inhibition (% activity, log2 RLU normalised to DMSO / staurosporine); higher = more growth inhibition", "conditions": "33 µM", "how_it_was_run": "(§1)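 On Geltrex-coated 384-well plates, pHGG cell lines and H9-derived neural stem cells were grown with approved drugs pinned in at a single final concentration of about 33 μM, in triplicate, for 7 days at 37 °C, 5% CO2. Per-plate normalisation of log2-transformed CellTiter-Glo luminescence to % activity between solvent and positive control wells followed. Each growth-inhibition value is the median over the replicates.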", "units": {"growth inhibition": "%"}}
{"smiles": "Cc1ccc(-c2cc(C(F)(F)F)nn2-c2ccc(S(N)(=O)=O)cc2)cc1", "growth inhibition": 0.519}
{"smiles": "CC(C)(C)C(=O)OCOP(=O)(COCCn1cnc2c(N)ncnc21)OCOC(=O)C(C)(C)C", "growth inhibition": 47.8}
{"smiles": "NCCNCCNCCNCCN", "growth inhibition": 4.1}
{"smiles": "CC(=O)[C@H]1CC[C@H]2[C@@H]3CC=C4C[C@@H](O)CC[C@]4(C)[C@H]3CC[C@]12C", "growth inhibition": -2.77}
{"smiles": "CC[C@H](C)C(=O)O[C@H]1C[C@@H](C)C=C2C=C[C@H](C)[C@H](CC[C@@H]3C[C@@H](O)CC(=O)O3)[C@H]21", "growth inhibition": 51.5}
{"smiles": "CC(C)/N=c1\\cc2n(-c3ccc(Cl)cc3)c3ccccc3nc-2cc1Nc1ccc(Cl)cc1", "growth inhibition": 66.1}
{"smiles": "COc1ccc(O)cc1", "growth inhibition": 0.201}
{"smiles": "C[C@@H](NCCCc1cccc(C(F)(F)F)c1)c1cccc2ccccc12", "growth inhibition": 49.7}
{"smiles": "NCCS(=O)(=O)O", "growth inhibition": -2.23}
{"smiles": "CC(=O)SCC(Cc1ccccc1)C(=O)NCC(=O)OCc1ccccc1", "note": "(stereo not drawn)", "growth inhibition": -1.4}
{"smiles": "O=C(O)C1=CO[C@@H](O[C@@H]2O[C@H](CO)[C@@H](O)[C@H](O)[C@H]2O)[C@@H]2C(CO)=CC[C@H]12", "growth inhibition": 9.11}
{"smiles": "O=C1[C@H](CC[C@H](O)c2ccc(F)cc2)[C@@H](c2ccc(O)cc2)N1c1ccc(F)cc1", "growth inhibition": -0.443}
{"smiles": "CCCCC(=O)N(Cc1ccc(-c2ccccc2-c2nnn[nH]2)cc1)[C@H](C(=O)O)C(C)C", "growth inhibition": -3.37}
{"smiles": "O=c1[nH]cc(F)c(=O)[nH]1", "growth inhibition": 25.3}
{"smiles": "CN(C)C/C=C/C(=O)Nc1cc2c(Nc3ccc(F)c(Cl)c3)ncnc2cc1O[C@H]1CCOC1", "growth inhibition": 59.4}
{"smiles": "COc1cc(C(=O)NS(=O)(=O)c2ccccc2C)ccc1Cc1cn(C)c2ccc(NC(=O)OC3CCCC3)cc12", "growth inhibition": -0.546}
{"smiles": "c1ccc(CN(CC2=NCCN2)c2ccccc2)cc1", "growth inhibition": 0.623}
{"smiles": "CC(C)CN(C[C@@H](O)[C@H](Cc1ccccc1)NC(=O)O[C@H]1CCOC1)S(=O)(=O)c1ccc(N)cc1", "growth inhibition": -1.76}
{"smiles": "COc1cccc2c1C(=O)c1c(O)c3c(c(O)c1C2=O)C[C@@](O)(C(C)=O)C[C@@H]3O[C@H]1C[C@H](N)[C@H](O)[C@H](C)O1", "growth inhibition": 62.2}
{"smiles": "CCOc1ccc2ccccc2c1C(=O)N[C@@H]1C(=O)N2[C@@H]1SC(C)(C)[C@@H]2C(=O)O", "growth inhibition": 31.9}
{"smiles": "CCOc1nc2cccc(C(=O)OCc3oc(=O)oc3C)c2n1Cc1ccc(-c2ccccc2-c2noc(=O)[nH]2)cc1", "growth inhibition": 16.6}
{"smiles": "COc1ccc2c(c1)c(CC(=O)OCC(=O)O)c(C)n2C(=O)c1ccc(Cl)cc1", "growth inhibition": 6.99}
{"smiles": "N[C@@H]1CONC1=O", "growth inhibition": -0.391}
{"smiles": "O=C(O)c1ccc(-n2nc(-c3ccccc3O)nc2-c2ccccc2O)cc1", "growth inhibition": 1.36}
{"smiles": "CCCCCCNC(=O)n1cc(F)c(=O)[nH]c1=O", "growth inhibition": 24.6}
{"smiles": "C=C1/C(=C\\C=C2/CCC[C@]3(C)[C@@H]([C@H](C)CCCC(C)C)CC[C@@H]23)C[C@@H](O)C[C@@H]1O", "growth inhibition": 1.06}
{"smiles": "COc1cc2nccc(Oc3ccc(NC(=O)C4(C(=O)Nc5ccc(F)cc5)CC4)cc3)c2cc1OC", "growth inhibition": 42}
{"smiles": "Nc1cccc2c1C(=O)N(C1CCC(=O)NC1=O)C2=O", "note": "(stereo not drawn)", "growth inhibition": 0.283}
{"smiles": "CCOC(=O)C1=C[C@@H](OC(CC)CC)[C@H](NC(C)=O)[C@@H](N)C1", "growth inhibition": 0.516}
{"smiles": "Nc1nc2c(ncn2COC(CO)CO)c(=O)[nH]1", "growth inhibition": -1.32}
{"smiles": "O=C(c1ccc(OCCN2CCCCC2)cc1)c1c(-c2ccc(O)cc2)sc2cc(O)ccc12", "growth inhibition": 1.59}
{"smiles": "CC[C@@H]1C(=O)OC[C@@H]1Cc1cncn1C", "growth inhibition": -2.25}
{"smiles": "C=C[C@H]1CN2CC[C@H]1C[C@H]2[C@H](O)c1ccnc2ccc(OC)cc12", "growth inhibition": 2.99}
{"smiles": "CCN1CCN(c2cc(-c3ccc(F)cc3)c3c(n2)CCCCCC3)CC1", "growth inhibition": 5}
{"smiles": "Cc1cc2c(cc1S(N)(=O)=O)S(=O)(=O)CCC2", "growth inhibition": -0.336}
{"smiles": "C[C@@H]1CN(c2c(F)c(N)c3c(=O)c(C(=O)O)cn(C4CC4)c3c2F)C[C@H](C)N1", "growth inhibition": 33.6}
{"smiles": "Cn1c(CNc2ccc(C(=N)N)cc2)nc2cc(C(=O)N(CCC(=O)O)c3ccccn3)ccc21", "growth inhibition": 6.58}
{"smiles": "CCN(CC)CCOc1ccc(C(=C(Cl)c2ccccc2)c2ccccc2)cc1", "growth inhibition": 63.5}
{"smiles": "C[C@@H]1O[C@@H]1P(=O)(O)O", "growth inhibition": 0.39}
{"tested_on": "SUDIPGIV (diffuse intrinsic pontine glioma line)", "assay": "growth inhibition (% activity, log2 RLU normalised to DMSO / staurosporine); higher = more growth inhibition", "conditions": "33 µM", "how_it_was_run": "as §1", "units": {"growth inhibition": "%"}}
{"smiles": "Cc1ccc(-c2cc(C(F)(F)F)nn2-c2ccc(S(N)(=O)=O)cc2)cc1", "growth inhibition": -5.64}
{"smiles": "CC(C)(C)C(=O)OCOP(=O)(COCCn1cnc2c(N)ncnc21)OCOC(=O)C(C)(C)C", "growth inhibition": 13.4}
{"smiles": "NCCNCCNCCNCCN", "growth inhibition": 5.08}
{"smiles": "CC(=O)[C@H]1CC[C@H]2[C@@H]3CC=C4C[C@@H](O)CC[C@]4(C)[C@H]3CC[C@]12C", "growth inhibition": -1.85}
{"smiles": "CC[C@H](C)C(=O)O[C@H]1C[C@@H](C)C=C2C=C[C@H](C)[C@H](CC[C@@H]3C[C@@H](O)CC(=O)O3)[C@H]21", "growth inhibition": 18.1}
{"smiles": "CC(C)/N=c1\\cc2n(-c3ccc(Cl)cc3)c3ccccc3nc-2cc1Nc1ccc(Cl)cc1", "growth inhibition": 21.9}
{"smiles": "COc1ccc(O)cc1", "growth inhibition": -3.15}
{"smiles": "C[C@@H](NCCCc1cccc(C(F)(F)F)c1)c1cccc2ccccc12", "growth inhibition": 4.23}
{"smiles": "NCCS(=O)(=O)O", "growth inhibition": -0.945}
{"smiles": "CC(=O)SCC(Cc1ccccc1)C(=O)NCC(=O)OCc1ccccc1", "note": "(stereo not drawn)", "growth inhibition": -1.43}
{"smiles": "O=C(O)C1=CO[C@@H](O[C@@H]2O[C@H](CO)[C@@H](O)[C@H](O)[C@H]2O)[C@@H]2C(CO)=CC[C@H]12", "growth inhibition": -1.22}
{"smiles": "O=C1[C@H](CC[C@H](O)c2ccc(F)cc2)[C@@H](c2ccc(O)cc2)N1c1ccc(F)cc1", "growth inhibition": -2.25}
{"smiles": "CCCCC(=O)N(Cc1ccc(-c2ccccc2-c2nnn[nH]2)cc1)[C@H](C(=O)O)C(C)C", "growth inhibition": 4.24}
{"smiles": "O=c1[nH]cc(F)c(=O)[nH]1", "growth inhibition": 14.4}
{"smiles": "CN(C)C/C=C/C(=O)Nc1cc2c(Nc3ccc(F)c(Cl)c3)ncnc2cc1O[C@H]1CCOC1", "growth inhibition": 10.9}
{"smiles": "COc1cc(C(=O)NS(=O)(=O)c2ccccc2C)ccc1Cc1cn(C)c2ccc(NC(=O)OC3CCCC3)cc12", "growth inhibition": -0.0974}
{"smiles": "c1ccc(CN(CC2=NCCN2)c2ccccc2)cc1", "growth inhibition": -2.17}
{"smiles": "CC(C)CN(C[C@@H](O)[C@H](Cc1ccccc1)NC(=O)O[C@H]1CCOC1)S(=O)(=O)c1ccc(N)cc1", "growth inhibition": -2.74}
{"smiles": "COc1cccc2c1C(=O)c1c(O)c3c(c(O)c1C2=O)C[C@@](O)(C(C)=O)C[C@@H]3O[C@H]1C[C@H](N)[C@H](O)[C@H](C)O1", "growth inhibition": 57.2}
{"smiles": "CCOc1ccc2ccccc2c1C(=O)N[C@@H]1C(=O)N2[C@@H]1SC(C)(C)[C@@H]2C(=O)O", "growth inhibition": -2.67}
{"smiles": "CCOc1nc2cccc(C(=O)OCc3oc(=O)oc3C)c2n1Cc1ccc(-c2ccccc2-c2noc(=O)[nH]2)cc1", "growth inhibition": -1.36}
{"smiles": "COc1ccc2c(c1)c(CC(=O)OCC(=O)O)c(C)n2C(=O)c1ccc(Cl)cc1", "growth inhibition": -0.727}
{"smiles": "N[C@@H]1CONC1=O", "growth inhibition": -1.17}
{"smiles": "O=C(O)c1ccc(-n2nc(-c3ccccc3O)nc2-c2ccccc2O)cc1", "growth inhibition": -5.33}
{"smiles": "CCCCCCNC(=O)n1cc(F)c(=O)[nH]c1=O", "growth inhibition": 11.2}
{"smiles": "C=C1/C(=C\\C=C2/CCC[C@]3(C)[C@@H]([C@H](C)CCCC(C)C)CC[C@@H]23)C[C@@H](O)C[C@@H]1O", "growth inhibition": 0.347}
{"smiles": "COc1cc2nccc(Oc3ccc(NC(=O)C4(C(=O)Nc5ccc(F)cc5)CC4)cc3)c2cc1OC", "growth inhibition": 0.288}
{"smiles": "Nc1cccc2c1C(=O)N(C1CCC(=O)NC1=O)C2=O", "note": "(stereo not drawn)", "growth inhibition": -0.313}
{"smiles": "CCOC(=O)C1=C[C@@H](OC(CC)CC)[C@H](NC(C)=O)[C@@H](N)C1", "growth inhibition": 1.15}
{"smiles": "Nc1nc2c(ncn2COC(CO)CO)c(=O)[nH]1", "growth inhibition": -0.797}
{"smiles": "O=C(c1ccc(OCCN2CCCCC2)cc1)c1c(-c2ccc(O)cc2)sc2cc(O)ccc12", "growth inhibition": 0.509}
{"smiles": "CC[C@@H]1C(=O)OC[C@@H]1Cc1cncn1C", "growth inhibition": -1.63}
{"smiles": "C=C[C@H]1CN2CC[C@H]1C[C@H]2[C@H](O)c1ccnc2ccc(OC)cc12", "growth inhibition": 2.17}
{"smiles": "CCN1CCN(c2cc(-c3ccc(F)cc3)c3c(n2)CCCCCC3)CC1", "growth inhibition": 4.82}
{"smiles": "Cc1cc2c(cc1S(N)(=O)=O)S(=O)(=O)CCC2", "growth inhibition": -0.262}
{"smiles": "C[C@@H]1CN(c2c(F)c(N)c3c(=O)c(C(=O)O)cn(C4CC4)c3c2F)C[C@H](C)N1", "growth inhibition": 1.6}
{"smiles": "Cn1c(CNc2ccc(C(=N)N)cc2)nc2cc(C(=O)N(CCC(=O)O)c3ccccn3)ccc21", "growth inhibition": 1.54}
{"smiles": "CCN(CC)CCOc1ccc(C(=C(Cl)c2ccccc2)c2ccccc2)cc1", "growth inhibition": 32.8}
{"smiles": "C[C@@H]1O[C@@H]1P(=O)(O)O", "growth inhibition": -0.299}
